The campaign covered roughly 1,400 compounds. About 160 (11%) were called active. No stated cut-off is given here; in the data, active means inhibition above about 15%; inactive means the rest. The list is a sample of the results.
Assay: Jurkat T cell cytotoxicity, cytotoxicity control for T. brucei MetRS inhibitor project, luminescence, high throughput (AID 624413);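 further: 0% = vehicle and 100% = reference inhibitor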
Conditions: Jurkat cells viability, ATP luminescence; at 8.3 µM; stronger effect = higher value

SMILES | inhibition
CC(C)(C)c1ccc(/C=C2\SC(=O)N=C2N)cc1 | 7.36% (inactive)
Cc1ccc(CNC(=O)CSc2nnc3c(n2)[nH]c2ccc(F)cc23)cc1 | -1.93% (inactive)
O=[N+]([O-])c1ccc(N2CCN(c3ccc(O)cc3)CC2)c(Cl)c1 | 1.76% (inactive)
O=C(Nc1ccccc1)Nc1nnc(COc2ccccc2F)s1 | 5.35% (inactive)
Cn1c(CCCOc2ccc(Cl)cc2Cl)n[nH]c1=S | 1.8% (inactive)
O=S(=O)(NCc1ccc(Cl)cc1Cl)c1cccs1 | -0.99% (inactive)
c1ccc2cc3[nH]c(CN4CCCCC4)nc3cc2c1 | -5.35% (inactive)
S=c1[nH]nc(CSCc2ccc(Cl)cc2Cl)n1-c1ccccc1 | 7.09% (inactive)
OCCNc1nc2ccccc2n1-c1ncnc2sc3c(c12)CCC3 | 9.96% (inactive)
Cc1ccccc1OCC(=O)NNC(=O)c1ccc(-n2cncn2)c([N+](=O)[O-])c1 | 5.5% (inactive)
CCO[C@@H]1OC(C(=O)NCc2nc3ccccc3[nH]2)=C[C@H](C2CCCCC2)[C@H]1CCCO | -0.5% (inactive)
COc1ccc(CCn2ccc(O)c(Cc3ccc(Cl)cc3Cl)c2=O)cc1OC | 9.61% (inactive)
CCCCCCCC[n+]1cccc(C(=O)N2c3c(nc(N)[nH]c3=O)NC(C)C2C)c1 (configuration not stated) | 10% (inactive)
Cc1ccc(S(=O)(=O)c2c[nH]c3ccc(C)cc3c2=O)cc1 | 4.57% (inactive)
Cc1c(CN2CCC(CO)(CCOc3ccccc3)CC2)[nH]c2ccc(Cl)cc12 | 13.6% (inactive)
O=C(Cn1c(NCCO)nc2ccccc21)c1ccc(Cl)cc1Cl | 4.95% (inactive)
O=C(Nc1cccc([N+](=O)[O-])c1)N1CCc2ccccc2C1 | 17% (active)
CC(=N\NC(=O)c1cc(Br)ccc1O)/C(=N/O)C(=O)Nc1ccccc1 | 9.24% (inactive)
O=C(NNc1cc(Cl)cc(Cl)c1)c1c(F)cccc1Cl | 1.84% (inactive)
O=C(Cc1ccc(S(=O)(=O)N2CCOCC2)s1)Nc1ccc(Br)c(C(F)(F)F)c1 | 4.25% (inactive)
Clc1ccc(-c2cc(C3CCNCC3)[nH]n2)c(Cl)c1 | -0.28% (inactive)
CCCCN(C)Cc1c(C)[nH]c2ccc(Cl)cc2c1=O | -0.56% (inactive)
Fc1ccc(NC(=S)N2CCc3[nH]c4ccccc4c3C2)cc1 | -0.86% (inactive)
CSc1nsc(NC(=O)Nc2ccccc2)n1 | 10% (inactive)
COc1ccccc1-n1c(SCC(=O)Nc2ccc(Cl)cc2)nc(O)c(Cc2ccccc2)c1=O | -1.69% (inactive)
CCN1CCCC1CNc1ncnc2c1[nH]c1ccc(F)cc12 (configuration not stated) | -1.19% (inactive)
O=S(=O)(c1ccc(Br)cc1)N1CCC(c2nc3ccccc3[nH]2)CC1 | 35.4% (active)

From PubChem BioAssay AID624413 (The Scripps Research Institute Molecular Screening Center, 2012)
